Measurements: PubChem BioAssay (NCATS)
Inconclusive results are not listed. Unmarked numbers belong to inactive results. The source made the active and inactive calls. Calls come from the whole dose curve; as a rule, active = well fitted curve in the direction sought with a large enough effect; inconclusive = small, poorly fitted or top-dose-only effect, or another doubt; inactive = no such curve, though single readings can be large; an effect the other way counts as inactive or inconclusive.

target: Aldehyde dehydrogenase, mitochondrial (Homo sapiens) (UniProt P05091); assay: qHTS for Inhibitors of the Aldehyde Dehydrogenase Family (ALDH2) Primary screen (AID 2061308); conditions: ALDH2 enzyme inhibition qHTS, 1536-well; series mostly up to 56 µM; activity change, negative = inhibition: at the top concentration;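 note: plate controls were vehicle for no effect and reference inhibitor for full effect; nearly all actives have a fitted effect of over 55% in size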

| SMILES | activity change, negative = inhibition |
| --- | --- |
| N#Cc1ccc(N[S+](=O)([O-])c2ccc(Nc3nc(-c4ccccc4)cs3)cc2)cc1 | 5.04% |
| Cc1ccc(-c2nnc(NC(=O)Nc3ccc4ccccc4c3)s2)cc1 | 11.5% |
| COc1cc(OC)cc(-c2nnc3n2N=C(c2ccc(OC)c(OC)c2)CS3)c1 | 10.7% |
| COc1cnccc1-c1nc(Nc2ccc(F)c(F)c2)c2ccccc2n1 | 5.21% |
| CC(=O)O[C@@H]1CC[C@@]2(C)C(CC[C@]3(C)C2[C@H](O)C=C2[C@H]4[C@@H](C)[C@H](C)CC[C@]4(C)CC[C@]23C)[C@@]1(C)C(=O)O (stereo partly drawn) | 4.65% [at 28 µM] |
| O=C(Nc1ccc(Cl)c(Cl)c1)Nc1nnc(-c2cccnc2)s1 | 7.52% |
| FC(F)(F)c1ccccc1-c1nc(NCc2cccc3ccccc23)c2ccccc2n1 | -20.1% |
| Nc1nc(NCc2ccc(-c3cccnc3)cc2)c2ccccc2n1 | 10.2% |
| CC(=O)Nc1sc2c(c1C(=O)c1ccccc1)CCN(C(C)C)C2 | -0.286% |
| CC(=O)NC(c1cc(Cl)c2cccnc2c1O)C1CC1 (stereo not drawn) | 5.8% |
| Cc1cc2c(s1)c1cnn(Cc3ccccc3Cl)c(=O)c1n2C | -1.07% |
| COc1ccc(C(=O)OCC#CCSc2nnc(-c3cccc4ccccc34)o2)cc1 | 2.18% |
| O=C(CCc1ccccc1)Nc1cccc([S+](=O)([O-])Nc2ccccc2F)c1 | -6.42% |
| O=C(/C=C/c1ccccc1Cl)Nc1cccc([S+](=O)([O-])Nc2ccccc2F)c1 | -12.2% |
| O=C(Nc1ccc(S(=O)(=O)Nc2nccs2)cc1)c1ccncc1 | -5.09% |
| Cc1cc2c(s1)c1cnn(Cc3cc(F)cc(F)c3F)c(=O)c1n2C | 8.56% |
| O=S(=O)(NC1CCN(S(=O)(=O)c2c(F)cccc2F)CC1)c1ccc2c(c1)OCCO2 | 2.22% |
| O=S(=O)(c1cccc(Cl)c1)N1CCN(S(=O)(=O)c2ccc3c(c2)OCCO3)CC1 | -11.4% |
| N=c1c2c(ccn1-c1ccccc1)Oc1ccc3ccccc3c1C2c1ccccc1 (stereo not drawn) | -28.7% |
| O=C(c1ccccc1)N1CCN(c2nc(-c3cccs3)nc3ccccc23)CC1 | 8.39% |
| COc1ccc(-c2csc(N3CCC(C(N)=O)CC3)n2)cc1OC | 5.59% |
| CC1=C(C(=O)Nc2ccccc2)C(c2ccccc2Br)N=C(Nc2nc3ccccc3o2)N1 (stereo not drawn) | -6.58% |
| Nc1ccc(S(=O)(=O)Nc2cccc3cccnc23)cc1 | 6.18% |

target: Retinaldehyde dehydrogenase 3 (Homo sapiens) (UniProt P47895); assay: qHTS for Inhibitors of the Aldehyde Dehydrogenase Family (ALDH1A3) Primary screen (AID 2061315); conditions: ALDH inhibition qHTS; series mostly up to 56 µM; activity change, negative = inhibition: at the top concentration;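 note: plate controls were DMSO vehicle for no effect and reference inhibitor for full effect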

| SMILES | activity change, negative = inhibition | Potency |
| --- | --- | --- |
| O=C1CCCC2=C1C(c1[nH]ncc1Cl)N=C(Nc1nc3c(Cl)cccc3o1)N2 (stereo not drawn) | 17.8% | – |
| Cc1cc(C)nc(NC(=S)N2CCN(c3nc4ccccc4o3)CC2)c1 | 18.6% | – |
| O=C(/C=C/c1ccccc1)Nc1cccc(S(=O)(=O)Nc2ccccc2F)c1 | – | inactive |
| COc1ccc(OC)c(-c2nnc3n2N=C(c2c(OC)cccc2OC)CS3)c1 | 2.01% | – |
| O=C(Nc1ccc(S(=O)(=O)Nc2nccs2)cc1)c1ccnc2ccccc12 | 6.91% | – |
| N#Cc1c(-c2ccccc2C(F)(F)F)nc2ccccc2c1NCc1ccc(-c2cccnc2)cc1 | -11.5% | – |
| COc1ccc(C2Nc3ccccc3C(=O)N2CCCN(C)C)cc1COc1c(C)cc(NC(C)=O)cc1C (stereo not drawn) | 25.3% | – |
| Cc1nc(C(C)N(C)c2ncnc3ccc(-c4ccc5c(c4)OCO5)cc23)cs1 (stereo not drawn) | -9.76% | – |
| COc1cccc(C2=Nn3c(nnc3-c3ccccc3OC)SC2)c1 | -0.624% | – |
| Cc1cc(-c2nnc3n2CCCCC3)c(C)n1-c1cccc(C(F)(F)F)c1 | 2.98% | – |
| COC(=O)c1ccc(O)c2ncc(N(C)C)cc12 | -16.7% | – |
| c1csc(CNc2ncnc3ccc(-c4ccc5c(c4)OCO5)cc23)n1 | 7.43% | – |
| Cc1ccc(S(=O)(=O)Nc2ccccc2Nc2nc(-c3ccccc3)cs2)cc1 | 9.55% | – |
| O=C(NNC(=O)c1nc2ccccc2[nH]1)OCc1ccccc1 | -1.01% | – |
| COc1cc(OC)cc(-c2nnc3n2N=C(c2c(OC)cccc2OC)CS3)c1 | 4.36% | – |
| Cc1cnc(-c2ccccc2C(C)C)nc1NCC1CCN(c2cccnc2)C1 (stereo not drawn) | 2.57% | – |
| N#Cc1ccccc1CCc1nc2ncc(Br)cc2[nH]1 | -1.32% | – |
| N#Cc1ccc(N[S+](=O)([O-])c2ccc(Nc3nc(-c4ccccc4)cs3)cc2)cc1 | 3.02% | – |
| Cc1ccc(-c2nnc(NC(=O)Nc3ccc4ccccc4c3)s2)cc1 | -18.6% | – |
| COc1cc(OC)cc(-c2nnc3n2N=C(c2ccc(OC)c(OC)c2)CS3)c1 | -1.33% | – |

| SMILES | activity change, negative = inhibition | Potency |
| --- | --- | --- |
| COc1cnccc1-c1nc(Nc2ccc(F)c(F)c2)c2ccccc2n1 | 1.97% | – |
| CC(=O)O[C@@H]1CC[C@@]2(C)C(CC[C@]3(C)C2[C@H](O)C=C2[C@H]4[C@@H](C)[C@H](C)CC[C@]4(C)CC[C@]23C)[C@@]1(C)C(=O)O (stereo partly drawn) | -2.28% [at 28 µM] | – |
| O=C(Nc1ccc(Cl)c(Cl)c1)Nc1nnc(-c2cccnc2)s1 | 5.54% | – |
| FC(F)(F)c1ccccc1-c1nc(NCc2cccc3ccccc23)c2ccccc2n1 | -3.73% | – |
| Nc1nc(NCc2ccc(-c3cccnc3)cc2)c2ccccc2n1 | 7.07% | – |
| CC(=O)Nc1sc2c(c1C(=O)c1ccccc1)CCN(C(C)C)C2 | -0.568% | – |
| CC(=O)NC(c1cc(Cl)c2cccnc2c1O)C1CC1 (stereo not drawn) | 19.6% | – |
| Cc1cc2c(s1)c1cnn(Cc3ccccc3Cl)c(=O)c1n2C | -13% | – |
| COc1ccc(C(=O)OCC#CCSc2nnc(-c3cccc4ccccc34)o2)cc1 | 3.76% | – |
| O=C(CCc1ccccc1)Nc1cccc([S+](=O)([O-])Nc2ccccc2F)c1 | 8.77% | – |
| O=C(/C=C/c1ccccc1Cl)Nc1cccc([S+](=O)([O-])Nc2ccccc2F)c1 | 9.95% | – |
| O=C(Nc1ccc(S(=O)(=O)Nc2nccs2)cc1)c1ccncc1 | 5.21% | – |
| Cc1cc2c(s1)c1cnn(Cc3cc(F)cc(F)c3F)c(=O)c1n2C | 9.37% | – |
| O=S(=O)(NC1CCN(S(=O)(=O)c2c(F)cccc2F)CC1)c1ccc2c(c1)OCCO2 | -9.53% | – |
| O=S(=O)(c1cccc(Cl)c1)N1CCN(S(=O)(=O)c2ccc3c(c2)OCCO3)CC1 | 2.98% | – |
| N=c1c2c(ccn1-c1ccccc1)Oc1ccc3ccccc3c1C2c1ccccc1 (stereo not drawn) | 5.79% | – |
| O=C(c1ccccc1)N1CCN(c2nc(-c3cccs3)nc3ccccc23)CC1 | 8.59% | – |
| COc1ccc(-c2csc(N3CCC(C(N)=O)CC3)n2)cc1OC | -9.09% | – |
| CC1=C(C(=O)Nc2ccccc2)C(c2ccccc2Br)N=C(Nc2nc3ccccc3o2)N1 (stereo not drawn) | 13.1% | – |
| Nc1ccc(S(=O)(=O)Nc2cccc3cccnc23)cc1 | 14.5% | – |
